Assay [1] can be described thus: qHTS assay to identify small molecule antagonists of the estrogen receptor alpha (ER-alpha) signaling pathway using the BG1 cell line in the presence of 0.1 nM 17-beta-estradiol - cell viability counter screen (AID 1259241). Also: nearly all actives have a fitted effect of over 40% in size. Put shortly: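 Cytotoxicity counter-screen: live-cell protease activity measured by fluorescence (30 min reagent step) in the same wells. Cells were VM7Luc4E2 with endogenous ER-alpha and ERE-driven luciferase, treated 22 hr at 37C alongside 0.1 nM 17beta-estradiol final.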

Assay [2] can be described thus: qHTS assay to identify small molecule antagonists of the androgen receptor (AR) signaling pathway using the MDA cell line in the presence of 0.5 nM R1881 - cell viability counter screen (AID 1259242). Also: nearly all actives have a fitted effect of over 45% in size. In a few lines: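 qHTS format. MDA-kb2 (MMTV-luc, AR/GR responsive) + cpd + 0.5 nM R1881 final, 16 hr 37C/0% CO2 → CellTiter-Fluor 30 min → fluorescence intensity.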

In assay [3] the target is Estrogen receptor (Homo sapiens) (UniProt P03372). Description: qHTS assay to identify small molecule antagonists of the estrogen receptor alpha (ER-alpha) signaling pathway using the BG1 cell line in the presence of 0.1 nM 17-beta-estradiol (AID 1259244). Also: nearly all actives have a fitted effect of over 50% in size. Put shortly:
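Reporter is a stably transfected luciferase under four estrogen responsive elements in VM7Luc4E2 cells expressing native full-length ER-alpha; inhibition of 0.1 nM (final) 17beta-estradiol-driven signal over 22 h is read by luminescence.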

A short description of assay [4]: qHTS assay to identify small molecule HDAC inhibitors (AID 1259364).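 Also: wild-type HCT-116 cells with endogenous class I/II HDAC activity; top concentration of the series differs between compounds; nearly all actives have a fitted effect of over 45% in size.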 In a few lines: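 Quantitative high-throughput format: overnight-seeded HCT-116 cells got compounds for 2 hr at 37C; HDAC-Glo I/II reagent added, 30 min RT, luminescence measured.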
Assay [5] is described as follows: qHTS assay to identify small molecule agonists of the sonic hedgehog signaling (Shh) pathway (AID 1259368; calls by dose curve;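 also: NIH/3T3-derived 3T3Gli1-Luc cells carrying a stable Gli1-driven firefly luciferase reporter; series mostly up to about 92 µM; nearly all actives have a fitted effect of over 15% in size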). In a few lines: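 Quantitative high-throughput format using a Gli1-driven firefly luciferase reporter line derived from NIH/3T3 cells. After a 24 hr compound treatment at 37 C and 5% CO2, luminescence reported Gli1 response element activity.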
Assay [6] is described as follows: qHTS assay to identify small molecule antagonists of the sonic hedgehog signaling (Shh) pathway (AID 1259369; calls by dose curve; also: nearly all actives have a fitted effect of over 45% in size; also: potency is read from the fitted curve at half-maximal effect). In a few lines:
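Stable Gli1-Luc reporter NIH/3T3 clone; quantitative HTS in stimulated mode with conditioned medium. Luminescence measured after 24hr compound treatment at 37 C.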

A short description of assay [7]: qHTS assay to identify small molecule agonists of the estrogen receptor beta (ER-beta) signaling pathway - cell viability counter screen (AID 1259380). Also: nearly all actives have a fitted effect of over 30% in size. Put shortly: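 Steps: plate ER-beta-UAS-bla HEK293T cells, rest 6 hr; add compounds in DMSO; incubate 16 hr at 37C, 5% CO2; add FRET substrate 2 hr; add CellTiter-Glo, wait 30 min at room temperature; read luminescence.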

Assay [8] can be described thus: qHTS assay to identify small molecule antagonists of the estrogen receptor beta (ER-beta) signaling pathway - cell viability counter screen (AID 1259382). Also: series mostly up to about 92 µM; nearly all actives have a fitted effect of over 55% in size. Put shortly: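 Viability is scored by CellTiter-Glo luminescence (30 min, room temperature) in ER-beta-UAS-bla HEK293T wells already read for reporter fluorescence. Compound exposure lasts 16 hr at 37C alongside 1nM 17-beta-estradiol in charcoal-stripped serum medium.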

Assay [9] concerns the target Estrogen receptor (Homo sapiens) (UniProt P03372). Nature of the assay: qHTS assay to identify small molecule agonists of the estrogen receptor alpha (ER-alpha) signaling pathway in the presence of an antagonist (AID 1259383; calls by dose curve; also: top concentration of the series differs between compounds; nearly all actives have a fitted effect of over 15% in size). Put shortly:
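Readout was ERE-driven luciferase luminescence in VM7Luc4E2 cells, which express full-length ER-alpha endogenously. Compounds were tested at 15 concentrations for 22hr alongside 10.0nM ICI-182,780 (final concentration).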

The nature of assay [10]: qHTS assay to identify small molecule agonists or antagonists of the thyroid stimulating hormone receptor (TSHR) signaling pathway - wild type cell line counter screen (AID 1259384; calls by dose curve). In a few lines: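 Counter screen in untransfected Hek293: compounds (15-point titration, triplicate) plus phosphodiesterase inhibitor Ro20-1724 added after 18 h plating; 30 min RT. Intracellular cAMP via competitive d2/cryptate immunoassay, 1 h incubation.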

A short description of assay [11]: qHTS assay to identify small molecule agonists of the estrogen receptor alpha (ER-alpha) signaling pathway in the presence of an antagonist - cell viability counter screen (AID 1259386).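 Also: cells exposed to compounds for 22 h at 37 °C before the viability read; nearly all actives have a fitted effect of over 30% in size.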 Also: potency is read from the fitted curve at half-maximal effect. Put shortly: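 In this counter screen, compound effects on VM7Luc4E2 viability were tested in the presence of the antagonist ICI-182,780 at 10.0nM final. Compounds were dosed at 15 concentrations, exposure lasted 22hr, and the CellTiter-Fluor signal was read.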

Assay [12] in a line: qHTS assay to identify small molecule agonists of the sonic hedgehog signaling (Shh) pathway - cell viability counter screen (AID 1259366). Also: nearly all actives have a fitted effect of over 50% in size. Put shortly: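 Cytotoxicity counter screen: CellTiter-Fluor reagent added after 23 h compound exposure, then 1 h at 37C and fluorescence read. Cells were 3T3 Gli1-Luc, seeded 2,000 per well and dosed 4 h post-plating.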
A short description of assay [13]: qHTS assay to identify small molecule antagonists of the sonic hedgehog signaling (Shh) pathway - cell viability counter screen (AID 1259367). Also: nearly all actives have a fitted effect of over 55% in size. Also: potency is read from the fitted curve at half-maximal effect. Put shortly: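 Viability was read by CellTiter-Fluor fluorescence in the same wells, reagent added 23 hr into compound treatment and incubated 1 hr at 37C. The 3T3 Gli1-Luc reporter cells (2,000/well) received conditioned medium after compound and ran 24 hr.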

Assay [14] has as its target Estrogen receptor beta (Homo sapiens) (UniProt Q92731). Nature of the assay: qHTS assay to identify small molecule agonists of the estrogen receptor beta (ER-beta) signaling pathway (AID 1259377; active = well fitted activation curve with a large enough effect in the signal ratio in the repeat runs, not every such curve was filed as active; the % refers to the signal ratio). Put shortly: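 Ratiometric beta-lactamase FRET read-out came after 2 h substrate loading at room temperature. It followed 16 h compound treatment at 37C of GripTite HEK293T cells carrying a UAS-bla reporter, plated in 2% charcoal-stripped FBS medium.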

The target is the same in assay [15]. Description: qHTS assay to identify small molecule antagonists of the estrogen receptor beta (ER-beta) signaling pathway (AID 1259378; active = well fitted inhibition curve with a large enough effect in the signal ratio in the repeat runs, not every such curve was filed as active; the % refers to the signal ratio). In a few lines:
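Antagonist mode: compounds added to beta-lactamase reporter HEK293T ER-beta-UAS cells stimulated with E2 (1nM final), 16 hr at 37C. LiveBLAzer B/G FRET substrate, 2 hours room temperature, fluorescence read-out.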

A short description of assay [16]: qHTS assay to identify small molecule agonists of the androgen receptor (AR) signaling pathway in the presence of an antagonist - cell viability counter screen (AID 1259379).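 Also: MDA-kb2 human breast cancer cells carrying an MMTV luciferase reporter; series mostly up to about 92 µM; nearly all actives have a fitted effect of over 25% in size.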 In a few lines: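 Nilutamide-containing (3.0uM final) MDA-kb2 cultures, 3,000 cells/well, were treated with compounds across 15 concentrations. After 16 hr at 37C with no CO2, cell viability was determined by CellTiter-Fluor fluorescence in the luciferase assay wells.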

Assay [17] in a line: qHTS assay to identify small molecule HDAC inhibitors - cell viability counter screen (AID 1259365). Also: series mostly up to about 92 µM; nearly all actives have a fitted effect of over 50% in size. Put shortly:
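CellTiter-Glo luminescence (30 min, room temperature) reported viability after a 2 h compound exposure at 37 C. Cells: wild-type HCT-116, 1,500 per well, seeded the night before.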

For assay [18], the target named is Thyrotropin receptor (Homo sapiens) (UniProt P16473). Description: qHTS assay to identify small molecule antagonists of the thyroid stimulating hormone receptor (TSHR) signaling pathway (AID 1259385; calls by dose curve; also: nearly all actives have a fitted effect of over 20% in size). Put shortly: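 Antagonist mode: compound-treated TSHR-expressing HEK293 cells were stimulated with 1.5 ng/mL TSH (final) in presence of Ro20-1724 for 30 min at RT. HTRF cAMP detection after 1 h; each compound tested at 15 concentrations, triplicate.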

Assay [19] is described as follows: qHTS assay to identify small molecule phospholipidosis (PLD) inducers (AID 1259344; active = well fitted curve in the direction sought with a large enough effect; an effect the other way counts as inactive or inconclusive). Put shortly: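 Phospholipid accumulation was scored by imaging: fixed, Hoechst-counterstained HepG2 cells stained with LipidTOX Red after 24 h compound exposure at 37 C. Read-outs were pit count and pit intensity per well or per cell, with amiodarone and DMSO controls.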

“And” between values parts separate entries of the source, which are not always exact repeats. Identical values can stand only once. Results filed as inconclusive are left out. Where a structure was tested more than once in an assay, its records may differ in their call. The source made the active and inactive calls. Unless noted, calls follow the shape of the dose curve; as a rule, active = well fitted curve in the direction sought with a large enough effect in the repeat runs; inconclusive = weak or mixed curves; inactive = no such curve, though single readings can be large; an effect the other way counts as inactive or inconclusive.

Estrogen receptor (Homo sapiens), sequence (P03372 whole entry, looked up): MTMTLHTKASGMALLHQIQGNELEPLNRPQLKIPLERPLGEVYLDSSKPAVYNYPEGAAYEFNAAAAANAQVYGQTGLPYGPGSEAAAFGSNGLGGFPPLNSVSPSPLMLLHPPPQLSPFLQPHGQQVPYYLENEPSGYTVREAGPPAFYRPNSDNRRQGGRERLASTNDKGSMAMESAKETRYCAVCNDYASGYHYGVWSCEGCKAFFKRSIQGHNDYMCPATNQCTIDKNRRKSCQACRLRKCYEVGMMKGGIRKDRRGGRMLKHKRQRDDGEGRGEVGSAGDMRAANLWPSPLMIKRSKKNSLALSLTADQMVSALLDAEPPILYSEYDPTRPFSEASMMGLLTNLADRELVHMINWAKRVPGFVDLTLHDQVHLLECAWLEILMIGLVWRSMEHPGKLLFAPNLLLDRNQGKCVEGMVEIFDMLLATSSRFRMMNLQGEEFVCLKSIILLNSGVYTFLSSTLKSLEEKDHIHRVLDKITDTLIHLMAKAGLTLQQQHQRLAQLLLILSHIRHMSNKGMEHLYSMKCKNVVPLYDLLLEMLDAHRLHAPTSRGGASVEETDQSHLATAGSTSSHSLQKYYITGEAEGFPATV
Thyrotropin receptor (Homo sapiens), sequence (P16473 whole entry, looked up): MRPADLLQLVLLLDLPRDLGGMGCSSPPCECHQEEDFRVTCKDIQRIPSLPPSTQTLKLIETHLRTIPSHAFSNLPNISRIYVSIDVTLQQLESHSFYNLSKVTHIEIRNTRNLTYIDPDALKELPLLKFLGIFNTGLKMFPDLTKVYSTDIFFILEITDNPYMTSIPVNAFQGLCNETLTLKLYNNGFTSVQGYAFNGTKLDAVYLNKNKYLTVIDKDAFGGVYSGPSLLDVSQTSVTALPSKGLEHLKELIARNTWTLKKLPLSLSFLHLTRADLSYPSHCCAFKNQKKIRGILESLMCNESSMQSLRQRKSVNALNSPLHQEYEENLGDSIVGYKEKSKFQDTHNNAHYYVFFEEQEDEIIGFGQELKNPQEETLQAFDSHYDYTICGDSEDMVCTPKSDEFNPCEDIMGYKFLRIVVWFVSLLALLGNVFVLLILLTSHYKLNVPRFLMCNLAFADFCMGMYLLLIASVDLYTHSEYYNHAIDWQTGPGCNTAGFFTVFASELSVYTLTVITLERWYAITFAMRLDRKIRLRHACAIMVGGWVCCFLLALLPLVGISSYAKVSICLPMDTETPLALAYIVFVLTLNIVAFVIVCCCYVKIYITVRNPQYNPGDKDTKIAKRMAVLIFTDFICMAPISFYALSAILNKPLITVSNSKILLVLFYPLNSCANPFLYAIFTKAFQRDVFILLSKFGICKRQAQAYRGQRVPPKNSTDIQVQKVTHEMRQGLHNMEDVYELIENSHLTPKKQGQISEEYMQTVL
Estrogen receptor beta (Homo sapiens), sequence (Q92731 whole entry, looked up): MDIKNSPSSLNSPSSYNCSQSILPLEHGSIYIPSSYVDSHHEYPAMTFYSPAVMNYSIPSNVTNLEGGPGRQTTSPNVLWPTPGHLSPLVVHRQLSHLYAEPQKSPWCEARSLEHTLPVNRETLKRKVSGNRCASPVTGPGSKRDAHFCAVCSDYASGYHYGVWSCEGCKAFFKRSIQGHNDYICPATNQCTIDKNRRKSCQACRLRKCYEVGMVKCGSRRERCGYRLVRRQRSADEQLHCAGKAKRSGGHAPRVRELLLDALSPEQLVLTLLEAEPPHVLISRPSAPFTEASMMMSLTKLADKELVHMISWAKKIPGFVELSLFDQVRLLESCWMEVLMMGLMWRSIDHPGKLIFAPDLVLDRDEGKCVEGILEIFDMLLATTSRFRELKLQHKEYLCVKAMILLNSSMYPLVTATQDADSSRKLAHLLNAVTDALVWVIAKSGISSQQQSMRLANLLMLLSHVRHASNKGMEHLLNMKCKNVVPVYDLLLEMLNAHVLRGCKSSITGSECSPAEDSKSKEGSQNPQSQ

As for `O=C(c1ccccc1)c1ccc(O)c(O)c1O`, the Potency entry in [1], in assay [2], in assay [3], in [4], in assay [5] and in assay [7] was “inactive” in each case. Moreover, the Potency entry in assay [8], in assay [9] and in assay [10] was “inactive” in each case. Also, the Potency is 54.9 µM (active) in assay [6] and 61.6 µM (active) in assay [11].

Consider `CC(=O)OCCC(C)C`, for which the Potency entry in assay [1], in assay [2], in assay [4], in [12], in [13] and in assay [5] was “inactive” throughout. Besides, the Potency entry in [6], in assay [14], in assay [15], in assay [16], in [7] and in assay [8] was “inactive” in each case. In addition, the Potency result in assay [11] was “inactive”.

Consider `COC(=O)CCCCC(=O)OC`, for which the Potency entry in assay [1], in assay [2], in [3], in assay [4], in [17] and in [12] was “inactive” each time. Besides, the Potency result in assay [13], in assay [5], in [6], in assay [16], in assay [7] and in [8] was “inactive” in each case. For the same compound, the Potency result in assay [9] and in [11] was “inactive” in each case.

`CCCCCC(C)=O`: the Potency entry in [1], in [2], in assay [4], in assay [12], in assay [5] and in assay [14] was “inactive” in each case. Also, the Potency result in assay [16], in assay [7], in assay [8] and in assay [11] was “inactive” throughout. Moreover, the Potency entry in [13] is “inactive and 54.5 µM (active)”; in [6], “inactive and 27.3 µM (active)”.

As to `CC(=O)OC(C)(C)C1CC=C(C)CC1` (stereo not drawn), the Potency result in assay [1], in [2], in assay [3], in [4], in assay [17] and in assay [12] was “inactive” throughout. Also, the Potency entry in assay [13], in [5], in assay [6], in [16], in [7] and in assay [8] was “inactive” throughout. Moreover, the Potency result in [9], in assay [10], in assay [18] and in [11] was “inactive” in each case.

Take `OCC(CO)(CO)CO`: the Potency result in assay [1], in [2], in assay [3], in assay [4], in assay [12] and in assay [13] was “inactive” in each case. The Potency entry in assay [5], in assay [6], in [14], in assay [15], in assay [16] and in [7] was “inactive” each time. For the same compound, the Potency entry in [8], in [9], in assay [10], in [18] and in assay [11] was “inactive” each time.

Turning to `CC(=O)OC[C@H]1O[C@@](COC(C)=O)(O[C@H]2O[C@H](COC(C)=O)[C@@H](OC(C)=O)[C@H](OC(C)=O)[C@H]2OC(C)=O)[C@@H](OC(C)=O)[C@@H]1OC(C)=O`, the Potency entry in assay [1], in assay [2], in assay [4], in assay [17], in assay [12] and in assay [13] was “inactive” throughout. The Potency entry in [5], in [6], in [14], in [15], in assay [16] and in assay [7] was “inactive” throughout. In addition, the Potency result in assay [8], in assay [10], in assay [18] and in assay [11] was “inactive” in each case. Moreover, the result in [19] was inactive.

For `CC(C)(C)NC[C@H](O)COc1nsnc1N1CCOCC1`, the Potency result in [1], in assay [2], in assay [4], in assay [12], in [13] and in assay [5] was “inactive” in each case. The Potency entry in assay [6], in [16], in [7], in [8] and in assay [11] was “inactive” in each case. Moreover, the compound was called inactive in assay [19].

For the compound `CS(=O)(=O)c1ccc(Cl)cc1`, the Potency entry in assay [1], in assay [2], in [4], in [17], in [12] and in assay [13] was “inactive” throughout. The Potency entry in [5], in assay [6], in assay [14], in assay [15], in assay [16] and in [7] was “inactive” throughout. For the same compound, the Potency entry in assay [8], in assay [10], in [18] and in assay [11] was “inactive” throughout.

Values taken from PubChem BioAssay (Tox21).
